Reference: PubChem BioAssay AID1159580 (chemical genetic matrix, 2015)
The campaign covered roughly 5,500 compounds. About 2,000 (36%) were called active. About 18% were inconclusive and are not listed. Rule as the data show it: active = normalized growth mostly below about 0.91 (no sharp cut-off); inconclusive = no clear call, values can overlap the other calls; inactive = mostly above about 0.92. The list shows a part of the results.

Assay: chemical genetic growth profiling, strain panel (AID 1159580);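 also: tested at 20 µM; growth read once vehicle control cultures reached saturation at 30 °C; 1 = growth at the plate median or of vehicle wells; lower values mean less growth of the strain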
Settings: growth OD

Measured: normalized growth

CC1(C)C[C@@H]2C(=O)CC[C@H]3O[C@]3(C)CC[C@H]21
inactive: S. cerevisiae deletion strains, locus YJR075W, strain HOC1, hits give low values 1.01 | S. cerevisiae deletion strains, locus YKL009W, strain mrt4, hits give low values 0.985 | S. cerevisiae deletion strains, locus YKL068W, hits give low values 0.997 | S. cerevisiae deletion strains, locus YKL085W, strain MDH1 (second series), hits give low values 0.996 | S. cerevisiae deletion strains, locus YKL085W, strain MDH1, hits give low values 0.996 | S. cerevisiae deletion strains, locus YKL160W, strain elf1, hits give low values 1.01 | S. cerevisiae deletion strains, locus YKL190W, strain CNB1, hits give low values 1.01 | S. cerevisiae deletion strains, locus YKR001C, strain vps1, hits give low values 0.994 | S. cerevisiae deletion strains, locus YKR026C, strain gcn3, hits give low values 1.02 | S. cerevisiae deletion strains, locus YKR091W, strain srl3, hits give low values 1.01 | S. cerevisiae deletion strains, locus YLL001W, strain dnm1, hits give low values 0.985 | S. cerevisiae deletion strains, locus YLL026W, hits give low values 1.01 | S. cerevisiae deletion strains, locus YLL041C, strain sdh2, hits give low values 1.01 | S. cerevisiae deletion strains, locus YLR027C, strain aat2, hits give low values 1.03 | S. cerevisiae deletion strains, locus YLR039C, strain RIC1, hits give low values 1.07 | S. cerevisiae deletion strains, locus YLR058C, strain SHM2, hits give low values 1.01 | S. cerevisiae deletion strains, locus YLR102C, strain apc9, hits give low values 0.991 | S. cerevisiae deletion strains, locus YLR113W, strain HOG1, hits give low values 0.951 | S. cerevisiae deletion strains, locus YLR221C, strain rsa3, hits give low values 1.04 | S. cerevisiae deletion strains, locus YLR258W, strain gsy2, hits give low values 0.995 | S. cerevisiae deletion strains, locus YLR262C, strain YPT6 (second series), hits give low values 1.05 | S. cerevisiae deletion strains, locus YLR262C, strain YPT6, hits give low values 1.06 | S. cerevisiae deletion strains, locus YLR268W, strain sec22, hits give low values 0.992 | S. cerevisiae deletion strains, locus YLR320W, strain mms22, hits give low values 1.04 | S. cerevisiae deletion strains, locus YLR330W, strain CHS5, hits give low values 1.01 | S. cerevisiae deletion strains, locus YLR342W, strain FKS1 (second series), hits give low values 0.987 | S. cerevisiae deletion strains, locus YLR342W, strain FKS1, hits give low values 1.01 | S. cerevisiae deletion strains, locus YLR357W, strain rsc2, hits give low values 1 | S. cerevisiae deletion strains, locus YLR370C, strain arc18, hits give low values 1.01 | S. cerevisiae deletion strains, locus YLR371W, strain rom2, hits give low values 0.998 | S. cerevisiae deletion strains, locus YLR384C, strain iki3, hits give low values 1.03 | S. cerevisiae deletion strains, locus YLR418C, strain cdc73, hits give low values 1.01 | S. cerevisiae deletion strains, locus YML016C, strain PPZ1, hits give low values 1 | S. cerevisiae deletion strains, locus YML032C, strain rad52, hits give low values 0.983 | S. cerevisiae deletion strains, locus YML120C, strain ndi1, hits give low values 0.999 | S. cerevisiae deletion strains, locus YML124C, strain tub3, hits give low values 0.995 | S. cerevisiae deletion strains, locus YMR058W, strain fet3, hits give low values 1.03 | S. cerevisiae deletion strains, locus YMR078C, strain ctf18, hits give low values 0.989 | S. cerevisiae deletion strains, locus YMR125W, strain sto1, hits give low values 1.01 | S. cerevisiae deletion strains, locus YMR129W, hits give low values 1.01 | S. cerevisiae deletion strains, locus YMR205C, strain PFK2, hits give low values 1 | S. cerevisiae deletion strains, locus YMR223W, strain ubp8, hits give low values 0.991 | S. cerevisiae deletion strains, locus YMR231W, strain pep5, hits give low values 1.02 | S. cerevisiae deletion strains, locus YMR263W, strain SAP30, hits give low values 1.02 | S. cerevisiae deletion strains, locus YMR307W, strain GAS1, hits give low values 1.01 | S. cerevisiae deletion strains, locus YNL067W, strain RPL9B, hits give low values 1.01 | S. cerevisiae deletion strains, locus YNL071W, strain lat1, hits give low values 1.01 | S. cerevisiae deletion strains, locus YNL128W, strain TEP1, hits give low values 1.02 | S. cerevisiae deletion strains, locus YNL153C, strain GIM3, hits give low values 1.02 | S. cerevisiae deletion strains, locus YNL183C, strain NPR1, hits give low values 0.905 | S. cerevisiae deletion strains, locus YNL209W, strain ssb2, hits give low values 1.01 | S. cerevisiae deletion strains, locus YNL233W, strain BNI4, hits give low values 1.02 | S. cerevisiae deletion strains, locus YNL248C, strain rpa49, hits give low values 1.04 | S. cerevisiae deletion strains, locus YNL250W, strain rad50, hits give low values 0.998 | S. cerevisiae deletion strains, locus YNL271C, strain bni1, hits give low values 0.997 | S. cerevisiae deletion strains, locus YNL298W, strain CLA4, hits give low values 0.996 | S. cerevisiae deletion strains, locus YNL307C, strain MCK1, hits give low values 0.99 | S. cerevisiae deletion strains, locus YNL322C, strain KRE1 (second series), hits give low values 1 | S. cerevisiae deletion strains, locus YNL322C, strain KRE1, hits give low values 1.01 | S. cerevisiae deletion strains, locus YNR049C, strain mso1, hits give low values 1.02 | S. cerevisiae deletion strains, locus YNR052C, strain pop2, hits give low values 0.999 | S. cerevisiae deletion strains, locus YOL006C, strain TOP1, hits give low values 1.07 | S. cerevisiae deletion strains, locus YOL012C, strain htz1 1.57 | S. cerevisiae deletion strains, locus YOL147C, strain pex11, hits give low values 0.997 | S. cerevisiae deletion strains, locus YOR001W, strain rrp6, hits give low values 1.02 | S. cerevisiae deletion strains, locus YOR061W, strain CKA2, hits give low values 1.01 | S. cerevisiae deletion strains, locus YOR069W, strain VPS5, hits give low values 1 | S. cerevisiae deletion strains, locus YOR070C, strain gyp1, hits give low values 1.02 | S. cerevisiae deletion strains, locus YOR080W, strain dia2, hits give low values 1.03 | S. cerevisiae deletion strains, locus YOR083W, strain WHI5, hits give low values 1.01 | S. cerevisiae deletion strains, locus YOR106W, strain vam3, hits give low values 0.995 | S. cerevisiae deletion strains, locus YOR136W, strain idh2, hits give low values 0.996 | S. cerevisiae deletion strains, locus YOR144C, strain elg1, hits give low values 0.995 | S. cerevisiae deletion strains, locus YOR184W, strain ser1, hits give low values 0.962 | S. cerevisiae deletion strains, locus YOR231W, strain MKK1, hits give low values 0.947 | S. cerevisiae deletion strains, locus YOR265W, strain rbl2, hits give low values 1.03 | S. cerevisiae deletion strains, locus YOR270C, strain vph1, hits give low values 1.07 | S. cerevisiae deletion strains, locus YOR290C, strain snf2, hits give low values 0.995 | S. cerevisiae deletion strains, locus YOR316C, strain cot1, hits give low values 0.992 | S. cerevisiae deletion strains, locus YPL051W, strain arl3, hits give low values 1 | S. cerevisiae deletion strains, locus YPL055C, strain LGE1, hits give low values 1.04 | S. cerevisiae deletion strains, locus YPL078C, strain atp4, hits give low values 0.992 | S. cerevisiae deletion strains, locus YPL106C, strain sse1, hits give low values 0.984 | S. cerevisiae deletion strains, locus YPL240C, strain hsp82, hits give low values 1.02 | S. cerevisiae deletion strains, locus YPL241C, strain CIN2, hits give low values 1.01 | S. cerevisiae deletion strains, locus YPL256C, strain CLN2, hits give low values 0.983 | S. cerevisiae deletion strains, locus YPR119W, strain clb2, hits give low values 0.992 | S. cerevisiae deletion strains, locus YPR141C, strain kar3, hits give low values 0.991 | S. cerevisiae deletion strains, locus YPR163C, strain tif3, hits give low values 0.998 | S. cerevisiae deletion strains, locus YPR167C, strain met16, hits give low values 0.995 | S. cerevisiae deletion strains, strain wtn01, hits give low values 0.989 | S. cerevisiae strains, strain wild type, hits give low values 1.01
